High-throughput results: PubChem BioAssay, National Center for Advancing Translational Sciences (NCATS)
BAZ2B inh = blocks human BAZ2B; AlphaScreen BAZ2B-H3K14Ac peptide displacement; Potency, µM (series often up to 114 µM), for inactives: at the top dose activity change, negative = inhibition, hits mostly inhibitors; AID 504333; hit rate 4.4% among 360,000; also: % is scaled to controls: 0 for no effect and ±100 for the full control effect; nearly all actives have a fitted effect of over 60% in size
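Compounds, titrated to a top concentration of 110 uM, were incubated 30 min at room temperature with preformed BAZ2B/acetyl-K14 H3 peptide complex (50 nM each). Proximity signal was measured by AlphaScreen after 20 min with beads.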
PLK1 PBD inh = PLK1 (human) polo-box domain binding inhibition. hit rate 2.8% among 360,000. AID 720504. P53350. Plk1 PBD binding of FITC phosphopeptide, fluorescence polarization. Potency, µM, for the others: max response, negative = inhibition, usual class: inhibitors; also: series mostly up to about 57 µM; % is scaled to controls: 0 for no effect and ±100 for the full control effect; nearly all actives have a fitted effect of over 65% in size
G9a block = blocks human histone lysine methyltransferase G9a; hit rate 8.8% among 350,000; Potency, µM (highest dose often 102 µM), for the others: at the highest dose activity, negative = inhibition, hits mostly inhibitors; G9a H3K9 monomethylation, AlphaScreen, 2 h; Q96KQ7; AID 504332; also: % is scaled to controls: 0 for no effect and ±100 for the full control effect; nearly all actives have a fitted effect of over 75% in size
Target sequence (Q96KQ7 913-1193 limits assumed): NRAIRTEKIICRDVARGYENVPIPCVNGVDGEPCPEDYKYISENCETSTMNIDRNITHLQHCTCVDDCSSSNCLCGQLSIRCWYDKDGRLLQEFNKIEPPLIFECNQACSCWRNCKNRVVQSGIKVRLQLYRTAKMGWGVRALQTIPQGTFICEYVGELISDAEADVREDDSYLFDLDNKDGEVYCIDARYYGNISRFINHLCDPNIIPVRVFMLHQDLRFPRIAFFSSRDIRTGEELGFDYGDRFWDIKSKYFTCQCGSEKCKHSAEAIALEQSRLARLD
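Step 1: enzyme (final 20 nM) with compound, 15 min RT. Step 2: substrate peptide 500 nM and SAM 20 uM, 2 h RT. Step 3: anti-H3K9me1 antibody and AlphaScreen beads, 10 min, then plate read.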
HP1b chromo inh = blocks HP1-beta chromodomain binding to methylated histone tails | P83916 | AlphaScreen HP1-beta / biotin-H3K9me3 peptide binding | Potency, µM (titrated, usually from 114 µM), without a hit: at the top dose activity change, negative = inhibition, usual class: inhibitors | hit rate 0.56% among 390,000 | AID 540317; also: nearly all actives have a fitted effect of over 70% in size
Target sequence (P83916 whole entry, looked up): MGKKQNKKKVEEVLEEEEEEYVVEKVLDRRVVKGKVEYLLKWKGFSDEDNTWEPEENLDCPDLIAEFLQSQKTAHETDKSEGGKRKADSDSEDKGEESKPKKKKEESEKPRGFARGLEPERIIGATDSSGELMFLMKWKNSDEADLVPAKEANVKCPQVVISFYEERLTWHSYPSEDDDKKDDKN
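AlphaScreen: HP1-beta (50 nM) preformed 30 min with biotin-H3(1-18)K9me3 peptide (50 nM) in PBS pH 7.4, 0.01% Tween-20. Compound added for 30 min at RT, then streptavidin donor/nickel chelate acceptor beads (10 ug/mL) for 30 min.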
JMJD2A Tudor inh = inhibitors of human JMJD2A Tudor domain. hit rate 4.4% among 390,000. Potency, µM (series often up to 114 µM), without a hit: at the highest dose activity change, negative = inhibition, usual class: inhibitors. AlphaScreen JMJD2A-Tudor / H3K4me3 peptide binding. O75164; also: % is scaled to controls: 0 for no effect and ±100 for the full control effect; nearly all actives have a fitted effect of over 50% in size
Sfp PPTase inh = Sfp phosphopantetheinyl transferase inhibition | hit rate 3.5% among 310,000 | Biochemical Sfp PPTase activity, qHTS | Potency, µM, without a hit: largest response in the series, negative = inhibition, hits mostly inhibitors | Q9F4F7;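 also: the enzyme is Sfp with the accession as filed and its product quenches rhodamine fluorescence; 0% = enzyme reaction without inhibitor and -100% = no enzyme wells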
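With Hepes-Na pH 7.6 buffer containing 10 mM MgCl2, Sfp (15 nM) modified BHQ-2-YbbR (12.5 uM) using rhodamine-CoA (5 uM). Two reads 30 minutes apart at 525/598 nm yielded each well's rate.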
Starred values were filed as active, the others as inactive; [ ] = another dose, or the depositor's remark. Compounds with a hit are over-represented: about 12% of the library has one in this group of screens. Calls follow the shape of the dose curve; as a rule, active = well fitted curve in the direction sought with a large enough effect; inconclusive = small, poorly fitted or top-dose-only effect, or another doubt; inactive = no such curve, though single readings can be large; an effect the other way counts as inactive or inconclusive. Potency is read from the fitted curve at half-maximal effect.

How did O=C(COc1coc(CN2CCN(c3ccccc3)CC2)cc1=O)NC1CCCCC1 do in these assays?
BAZ2B inh: 21%; PLK1 PBD inh: -8%; G9a block: -31%; HP1b chromo inh: 28%; JMJD2A Tudor inh: -3%

How did CCOc1ccccc1CNC(=O)c1nc(-c2ccc(Cl)cc2)n2c1CCCCC2 do in these assays?
BAZ2B inh: 10µM*; G9a block: 10µM*; HP1b chromo inh: -15%; JMJD2A Tudor inh: inconclusive

How did Cc1cccc(-n2cc(-c3ccc([N+](=O)[O-])cc3)[nH]c2=S)c1 do in these assays?
BAZ2B inh: -17%; PLK1 PBD inh: -5%; G9a block: -50%; HP1b chromo inh: 13%; JMJD2A Tudor inh: -14%; Sfp PPTase inh: -10%

What do the screens show for `Cc1ccc(NC(=O)CN2CCc3ccccc3C2)cc1S(=O)(=O)N1CCOCC1`?
BAZ2B inh: -33%; PLK1 PBD inh: 1%; G9a block: -6%[59 µM]; HP1b chromo inh: 11%; JMJD2A Tudor inh: -14%; Sfp PPTase inh: 5%

Results for Nc1ccc(-n2cnc3cc([N+](=O)[O-])ccc32)cc1 ?
BAZ2B inh: -6%; PLK1 PBD inh: -4%; G9a block: 5%[12.7 µM]; HP1b chromo inh: 4%; JMJD2A Tudor inh: -7%; Sfp PPTase inh: 15%

How did CCOC(=O)c1sc2nc(SCC(=O)N(CC)CC)n(CCCN3CCCC3=O)c(=O)c2c1C do in these assays?
BAZ2B inh: 79µM*; PLK1 PBD inh: -3%; G9a block: 15%[59 µM]; HP1b chromo inh: 36%; JMJD2A Tudor inh: -21%; Sfp PPTase inh: inconclusive

What do the screens show for `CC(=O)c1ccc(Nc2cc(C)nc3ncnn23)cc1`?
BAZ2B inh: -4%; PLK1 PBD inh: -2%; G9a block: -7%; HP1b chromo inh: 25%; JMJD2A Tudor inh: inconclusive; Sfp PPTase inh: 11%

Results for CSc1ncccc1C(=O)OC(C)C(=O)Nc1cccc(S(=O)(=O)N2CCOCC2)c1 (stereo unspecified) ?
PLK1 PBD inh: 6%; HP1b chromo inh: 22%; JMJD2A Tudor inh: -5%

Results for Cc1cccc(NC(=O)c2ccc(F)c(S(=O)(=O)NCc3ccco3)c2)c1 ?
BAZ2B inh: inconclusive; PLK1 PBD inh: -15%; G9a block: 50µM*; HP1b chromo inh: 16%; JMJD2A Tudor inh: -27%; Sfp PPTase inh: -6%

Results for Oc1ccc(-c2csc(Nc3ccccn3)n2)cc1O ?
BAZ2B inh: 40µM*; PLK1 PBD inh: inconclusive; G9a block: 11µM*; HP1b chromo inh: 14µM*; JMJD2A Tudor inh: 56µM*; Sfp PPTase inh: 45µM*

What do the screens show for `CC(C)(C)c1ccc(/C=N/Nc2ccc(C(=O)O)cc2)cc1`?
BAZ2B inh: -38%; PLK1 PBD inh: inconclusive; G9a block: 1.8µM*; HP1b chromo inh: -10%; JMJD2A Tudor inh: inconclusive; Sfp PPTase inh: 9%

What do the screens show for `Cc1ccc(C23CC4CC(CC(C(=O)N5CCOCC5)(C4)C2)C3)cc1`?
BAZ2B inh: 5%; PLK1 PBD inh: -2%; G9a block: inconclusive; HP1b chromo inh: 41%; JMJD2A Tudor inh: -13%; Sfp PPTase inh: 13%

How did CN(Cc1ccc(OCC(O)CN(C)Cc2ccccc2)cc1)Cc1nccn1C (stereo unspecified) do in these assays?
BAZ2B inh: inconclusive; PLK1 PBD inh: -7%; G9a block: -106%[59 µM]; HP1b chromo inh: 16%; JMJD2A Tudor inh: -34%; Sfp PPTase inh: -3%

How did Cc1ccc(/C=C/c2nc3sc(C(=O)O)c(C)c3c(=O)[nH]2)cc1[N+](=O)[O-] do in these assays?
BAZ2B inh: 89µM*; PLK1 PBD inh: inconclusive; G9a block: 7.1µM*; HP1b chromo inh: -8%; JMJD2A Tudor inh: inconclusive; Sfp PPTase inh: 79µM*

Results for Cc1ccc(NC(=O)CSc2nc3nccnc3c(=O)n2CCc2c[nH]c3ccccc23)c(C)c1 ?
BAZ2B inh: -16%; G9a block: 2%[59 µM]; HP1b chromo inh: 38%; JMJD2A Tudor inh: 6%

How did O=C(Nc1nc(-c2ccco2)c(-c2ccco2)s1)c1ccc(F)cc1F do in these assays?
BAZ2B inh: 40µM*; PLK1 PBD inh: -12%; G9a block: 10µM*; HP1b chromo inh: inconclusive; JMJD2A Tudor inh: inconclusive

What do the screens show for `COc1ccc(-c2nc3ccccc3c(=O)n2CCOc2cccc(C)c2C)cc1`?
BAZ2B inh: -6%; PLK1 PBD inh: -7%; G9a block: 66%[59 µM]; HP1b chromo inh: 93%; JMJD2A Tudor inh: 6%; Sfp PPTase inh: -9%

Results for COc1ccc(C(=O)CSc2nnc(CNC(=O)c3ccc(OC)c(OC)c3)n2C)cc1 ?
BAZ2B inh: 7%; PLK1 PBD inh: -2%; G9a block: -4%[12.7 µM]; HP1b chromo inh: -8%; JMJD2A Tudor inh: 45µM*; Sfp PPTase inh: -15%

What do the screens show for `Cc1ccc(-c2nc(C)c(CCNS(=O)(=O)c3ccccc3F)s2)cc1`?
BAZ2B inh: 0%; G9a block: 5%[59 µM]; HP1b chromo inh: 20%[57 µM]; JMJD2A Tudor inh: -27%

What do the screens show for `O=C(C1CCN(Cc2ccc(Cl)cc2)CC1)N1CCN(C(c2ccccc2)c2ccccc2)CC1`?
BAZ2B inh: 79µM*; PLK1 PBD inh: -5%; G9a block: 20µM*; HP1b chromo inh: inconclusive; JMJD2A Tudor inh: inconclusive; Sfp PPTase inh: 45µM*

Results for OC[C@H]1O[C@H](n2cnc3c(N[C@H]4CCC[C@@H]4O)ncnc32)[C@H](O)[C@@H]1O ?
G9a block: 39%[59 µM]

How did Cc1ccc(N2CCN(C(=O)Nc3cccc([N+](=O)[O-])c3)CC2C)cc1 (stereo unspecified) do in these assays?
BAZ2B inh: 56µM*; PLK1 PBD inh: -8%; G9a block: inconclusive; HP1b chromo inh: inconclusive; JMJD2A Tudor inh: inconclusive; Sfp PPTase inh: 12%

What do the screens show for `O=[N+]([O-])c1cc(Cl)ccc1Nc1ccccc1`?
BAZ2B inh: 5µM*; PLK1 PBD inh: 5%; G9a block: 11µM*; HP1b chromo inh: 18µM*; JMJD2A Tudor inh: 28µM*; Sfp PPTase inh: 2%

Results for Cc1nc(SCc2ccccc2F)c2oc3ccccc3c2n1 ?
BAZ2B inh: 33%; PLK1 PBD inh: -16%; G9a block: 58%[59 µM]; HP1b chromo inh: 68%; JMJD2A Tudor inh: 62%; Sfp PPTase inh: 79µM*

How did COCCNC(=S)N(CCc1c(C)[nH]c2ccc(C)cc12)Cc1ccco1 do in these assays?
BAZ2B inh: 35µM*; PLK1 PBD inh: -3%; G9a block: 45µM*; HP1b chromo inh: -15%; JMJD2A Tudor inh: inconclusive; Sfp PPTase inh: 10%

How did CCC(=O)N1c2ccccc2NC2=C(C(=O)CC(C)(C)C2)C1c1cccnc1 (stereo unspecified) do in these assays?
BAZ2B inh: -8%; PLK1 PBD inh: -7%; G9a block: 6%; HP1b chromo inh: 30%; JMJD2A Tudor inh: -7%; Sfp PPTase inh: 9%
